This is a sample that favours compounds with a hit; in the whole collection about 2.3% have one here.
Tau fibril ThT: qHTS for Inhibitors of Tau Fibril Formation, Thioflavin T Binding; Microtubule-associated protein tau (Homo sapiens), P10636; recombinant tau K18 P301L, heparin-induced fibrillization, ThT fluorescence; Potency, µM (highest dose often 57.4 µM), for the others: at the top dose activity, negative = inhibition, most hits filed as inhibitors; 270,000 tested, 2.1% active; also: potency is read from the fitted curve at half-maximal effect; nearly all actives have a fitted effect of over 55% in size
Target sequence (P10636 561-689 P618L limits assumed): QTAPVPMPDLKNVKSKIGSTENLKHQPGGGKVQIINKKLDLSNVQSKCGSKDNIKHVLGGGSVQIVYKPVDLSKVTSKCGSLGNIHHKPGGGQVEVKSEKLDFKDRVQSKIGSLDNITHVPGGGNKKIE
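In this qHTS, human K18 P301L tau is incubated with compound and heparin for 6 hr at 37 C, and Thioflavin T fluorescence then reports fibril load.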
USP1-UAF1 inh: Inhibitors of USP1/UAF1: Primary Screen. recombinant USP1/UAF1, Ub-Rhodamine cleavage fluorescence. Potency, µM (titrated, usually from 57.1 µM), inactives show at the highest dose activity change, negative = inhibition, hits mostly inhibitors. 390,000 tested, 0.23% active. AID 743255, 2014; also: potency is read from the fitted curve at half-maximal effect; nearly all actives have a fitted effect of over 60% in size
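USP1/UAF1 complex (1 nM) preincubated 15 min at room temperature with compound, then Ub-Rho substrate (150 nM final) added. Kinetic fluorescence at 480/540 nm over 6 reads at 60 s intervals; 50 mM HEPES pH 7.8, 0.5 mM EDTA, 0.1 mg/ml BSA, 1 mM TCEP, 0.01% Tween-20.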
Tau fibril FP: qHTS for Inhibitors of Tau Fibril Formation, Fluorescence Polarization; K18 P301L tau heparin fibrillization, Alexa594 FP, 6 h; 280,000 tested, 0.39% active; Microtubule-associated protein tau (Homo sapiens), P10636; Potency, µM (series often up to 57.7 µM), without a hit: at the highest dose activity, negative = inhibition, usual class: inhibitors; also: potency is read from the fitted curve at half-maximal effect; nearly all actives have a fitted effect of over 55% in size
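Human tau K18 […] P301L fragment, 15 uM unlabeled plus 0.24 uM Alexa 594-labeled tau (final), with compound and 20 uM heparin in 100 mM sodium acetate pH 7; 6 hr at 37 C, then Alexa 594 FP read.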
Coupling enz: qHTS Assay for Inhibitors of Fructose-1,6-bisphosphate Aldolase from Giardia Lamblia: Coupling assay counterscreen. coupling enzyme system counterscreen, AmpLite Red fluorescence. activity change, negative = inhibition, % at 58.2 µM, hits read low. 290,000 tested, 0.67% active; in the data active = activity change below about -30%
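Counterscreen of the coupled detection system alone, without aldolase: glyceraldehyde-3-phosphate coupling enzymes plus AmpLite Red readout. Compounds at 57.5 uM final, 10 min RT preincubation, 20 min RT reaction, fluorescence 525/598 nm.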
Tau fluor counter: Counterscreen qHTS for Inhibitors of Tau Fibril Formation, Fluorescence Polarization | Potency, µM (doses to about 57.7 µM), inactives show at the highest dose activity change, negative = decrease | 280,000 tested, 0.93% active | AID 1463, 2008 | tau K18 P301L (four-repeat tau fragment) Alexa594 fluorescence, heparin fibrillization; also: potency is read from the fitted curve at half-maximal effect; nearly all actives have a fitted effect of over 55% in size
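Human K18 P301L tau (15 uM unlabeled plus 0.24 uM Alexa 594-labeled, final) in 100 mM sodium acetate pH 7 was mixed with compound and 20 uM heparin and incubated 6 hr at 37 C.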
Starred values were filed as active, the others as inactive; ? = inconclusive; . = not tested or not shown; ! = a repeat was not active; [ ] = remark or other dose. Unless noted, calls follow the shape of the dose curve; as a rule, active = well fitted curve in the direction sought with a large enough effect; inconclusive = small, poorly fitted or top-dose-only effect, or another doubt; inactive = no such curve, though single readings can be large; an effect the other way counts as inactive or inconclusive. % is scaled to controls: 0 for no effect and ±100 for the full control effect.

SMILES	Tau fibril ThT	USP1-UAF1 inh	Tau fibril FP	Coupling enz	Tau fluor counter
CCc1ccc(NC(=S)Nc2cccc3cnccc23)cc1	?	?	?	-49*	?
Cc1ccc(C2CC(=O)Oc3cc(C)c(Cl)cc32)cc1 (configuration not stated)	-16%[81.4 µM]	.	-1%[81.3 µM]	5	-13%[81.3 µM]
C[C@@H]1CN([C@@H](C)CO)C(=O)c2c(c3ccccc3n2C)-c2ccccc2CO[C@H]1CN(C)C(=O)[C@H](Cc1ccccc1)N(C)C	.	-22%	.	.	.
COc1cc(/C=C/c2sc3ccccc3[n+]2CCCS(=O)(=O)[O-])ccc1O	6%	25µM*	5%	-34*	-1%
Cc1cc(C2C(C#N)=C(N)Oc3n[nH]c(C)c32)c(C)s1 (configuration not stated)	?	-8%	-5%	.	-20%
CCCCC(=O)N/N=C/c1ccc(-c2ccc([N+](=O)[O-])cc2)o1	4.5µM*	-24%	9%	1	?
C=CCn1c(/N=C/c2ccc(N(C)C)cc2)nc2ccccc21	1%	?	2%	-1	-3%
CCn1c(O)c(/C=N/N=C2CCCC2)c2ccc(C3=NNC(=O)CC3)cc21	?	-11%	-11%	1	-14%
CC(C)Cn1cc(C(=O)NCc2cccs2)c2c3ccccc3n(C)c2c1=O	10µM*	-7%	-5%	0	-27%
Cc1ccc2c(c1)C(=C(C#N)C#N)C(=O)N2CCN1CCOCC1	.	-25%	?	-36*	-28%
N#Cc1cccc(-n2nnnc2-c2ccccn2)c1	6.3µM*	-2%	-2%	1	14µM*[quencher]
CCOC(=O)C1CCN(C(=O)c2cc(S(=O)(=O)N3CCCCCC3)ccc2OC)CC1	.	0%	.	.	.
COC(=O)C1=C(C)N(CCc2ccc(OC)c(OC)c2)C(=O)/C1=C\N(C)C	14µM*	-11%	?	-9	-26%
CCOc1ccccc1Nc1nc(-c2sc(NC(=O)c3ccc([N+](=O)[O-])cc3)nc2C)cs1	3.5µM*	.	?	-1	7.9µM*[quencher]
CCOc1ccc(-c2[nH]ncc2Oc2cccc(OC)c2)c(O)c1	?	-4%	?	-8	16µM*[quencher]
Cc1ccc(CN(Cc2ccco2)C(=O)COc2ccccc2C)cc1	-15%	-20%	-3%	.	-11%
N#Cc1ccc(OCC(=O)OCC(=O)N2CCc3ccccc32)cc1	.	-5%	.	.	.
O=[N+]([O-])c1ccc(-c2ccc(/C=N/c3c(-c4ccco4)nc4ccccn34)o2)cc1	2.8µM*	-12%	0%	-12	?
COc1ccc(NC(=O)C[C@H]2C(=O)N(CCc3ccccc3)C[C@@H]2c2ccc(OC)cc2)cc1	.	-16%	.	.	.
CCOC(=O)c1ccc(NC2(c3ccccc3)C(=O)c3ccccc3C2=O)cc1	-7%	-11%	2%	.	-17%
COc1ccc2nc(N3CCC(C)CC3)c(C#N)cc2c1	35µM*	-20%	?	-25	?
CC1CC[C@@]2(C(=O)O)CC[C@]3(C)C(=CCC4[C@@]5(C)CCC(O)C(C)(C)C5CC[C@@]43C)C2C1C (some centres not stated)	0%	.	-12%	0	-6%
N#C/C(=C/c1ccc(O)c([N+](=O)[O-])c1)C(=O)Nc1ccccc1	8.9µM*	-14%	8%	7	?
CCc1ccc(NC(=O)Cn2c(=O)c3cccn3c3ccccc32)cc1	12%	-12%	20µM*	0	?
N#Cc1ccc(Oc2cccc3cccnc23)c([N+](=O)[O-])c1	.	-35%	.	-37*	.
SMILES	Tau fibril ThT	USP1-UAF1 inh	Tau fibril FP	Coupling enz	Tau fluor counter
Nc1nonc1C(=O)N/N=C/c1cccc([N+](=O)[O-])c1	-6%	-20%	13%	-1	10%
COc1ccc2[nH]c3c(N4CCC(O)(c5cccc(C(F)(F)F)c5)CC4)ncnc3c2c1	?	-8%	13%	1	16µM*[quencher]
N#Cc1c(/N=C/c2ccco2)sc2c1CCCCC2	4.5µM*	-24%	-10%	-1	-23%
COc1cc(/C=C2\SC(=N)N(c3ccc(F)cc3)C2=O)ccc1O	?	-22%	?	4	?
Cc1cccc(-n2c(O)c(C=Nc3cccc(O)c3)c3ccccc3c2=O)n1	-13%	-17%	-2%	-2	-20%
CCN(CC)S(=O)(=O)c1cc([N+](=O)[O-])ccc1NNC(=O)Nc1ccc(Cl)c(Cl)c1	-22%	-22%	?	-2	7.1µM*[quencher]
CCCCN(CC)c1nc(N)c(C#N)c(CC#N)c1C#N	?	?	1%	-35*	?
c1cnc2c(c1)ccc1cccnc12	28µM*	-11%	?	-66*!	-15%
COc1cc2ncnc(Nc3ccc(Cl)cc3F)c2cc1OC	.	.	.	0	.
Cc1ccc(N=C2C(=O)Nc3ccccc32)cc1	.	?	.	-5	.
N#Cc1c(NC(=O)c2ccccc2Cl)n(Cc2ccccc2)c2nc3ccccc3nc12	14µM*	25µM*	?	-39*	-29%
COc1ccccc1Nc1nc(-c2sc(NC(=O)c3ccccc3)nc2C)cs1	?	-25%	7%	-2	?
CCCCCCCCCC(=O)OCC(O)CO (configuration not stated)	-6%	-16%	4%	3	-11%
Cc1ccc(CCNC(=O)c2c[nH]c3ccc(S(=O)(=O)Nc4cccc(C(F)(F)F)c4)cc3c2=O)cc1	?	-11%	7.9µM*	.	?
Cc1ccc(F)cc1NC(=O)Nc1cc(C(C)(C)C)nn1C	-5%	-24%	5%	0	-27%
Cc1ccc(N2CC(NC(=O)c3cccs3)CC2=O)cc1 (configuration not stated)	3%	-22%	-5%	.	1%
COC(=O)c1ccc2c(c1)SC1=C(CCCC1=O)N2	13µM*	-9%	5%	-5	-6%
COc1ccc(C2C=C(c3ccc(C)cc3)Nc3c(C(=O)Nc4ccccc4)cnn32)cc1 (configuration not stated)	-5%	-14%	?	.	-8%
Nc1cc2sc(-c3ccc(C(=O)O)cc3)nc2cc1Cl	?	-11%	2%	-4	-21%
CCSc1nc(-c2ccccc2)cc(=O)[nH]1	.	-19%	.	.	.
